{"source": "PubChem BioAssay (EPA / NIEHS)", "note": "The source made the active and inactive calls. The calls were made as follows: active = hit-call score of the fitted dose curve at least 0.9, where 1 is the maximum; inactive = score below 0.9.", "data": [{"read-out": "not listed separately", "assay": "BSK_hDFCGF_SRB: Viability Assessment in the BioMAP Diversity Plus: hDFCGF Assay (AID 2283061);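 also: cells exposed to compound for 24 h before the read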", "settings": "primary human foreskin fibroblasts", "in_short": "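Viability was read as total protein: after 10% TCA fixation, wells were stained with 0.1% sulforhodamine B and read at 560 nm. Primary human foreskin fibroblasts were dosed for 24 h, with bidirectional fitting versus DMSO.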", "values": [{"smiles": "CCO[Si](CCCNC(N)=O)(OCC)OCC", "outcome": "inactive"}, {"smiles": "CCCCCCCCOc1ccc(C(=O)c2ccccc2)c(O)c1", "outcome": "inactive"}, {"smiles": "COc1cc(C(=O)NC2CCN(C)CC2)ccc1Nc1ncc2c(n1)N(C1CCCC1)CC(F)(F)C(=O)N2C", "AC50": "16 µM (active)"}, {"smiles": "c1ccc2ccccc2c1", "outcome": "inactive"}, {"smiles": "O=CCCCC=O", "AC50": "33.4 µM (active)"}, {"smiles": "Cc1ncc(CO)c(CO)c1O", "outcome": "inactive"}, {"smiles": "CCCCCCCC[Si](OCC)(OCC)OCC", "outcome": "inactive"}, {"smiles": "CC(O)CC(C)(C)O", "note": "(stereo unspecified)", "outcome": "inactive"}, {"smiles": "Clc1ccccc1C(c1ccccc1)(c1ccccc1)n1ccnc1", "AC50": "9.78 µM (active)"}, {"smiles": "COc1cccc([C@H](O)C2CCN(CCc3ccc(F)cc3)CC2)c1OC", "outcome": "inactive"}, {"smiles": "CCCCCCCCCCCC[N+](C)(C)C", "AC50": "18.4 µM (active)"}, {"smiles": "Clc1cc(Cl)c2c(c1)N=C1CCCCCN1C2", "outcome": "inactive"}, {"smiles": "CO[C@H]1/C=C/O[C@@]2(C)Oc3c(C)c(O)c4c(O)c(c(/C=N/N5CCN(C)CC5)c(O)c4c3C2=O)NC(=O)/C(C)=C\\C=C\\[C@H](C)[C@H](O)[C@@H](C)[C@@H](O)[C@@H](C)[C@H](OC(C)=O)[C@@H]1C", "outcome": "inactive"}, {"smiles": "Oc1ccc2ccccc2c1", "outcome": "inactive"}, {"smiles": "CN(C)C(=O)C1(N2CCCCC2)CCN(CC[C@@]2(c3ccc(Cl)c(Cl)c3)CN(C(=O)c3ccccc3)CCO2)CC1", "AC50": "13.3 µM (active)"}, {"smiles": "CCN(CC)C(=O)c1cc(S(=O)(=O)Cc2ccccc2)c(N2CCC(c3ccccc3)CC2)cc1N(CC)CCN(C)C", "outcome": "inactive"}, {"smiles": "OC12N=C(c3ccccc3)SC1Cc1cc(Cl)ccc12", "note": "(stereo unspecified)", "outcome": "inactive"}, {"smiles": "Cc1c2ccccc2c(C)c2c1ccc1ccccc12", "outcome": "inactive"}, {"smiles": "Cc1cc(F)ccc1-c1cc(N2CC[C@@H](O)[C@H]2CO)ncc1N(C)C(=O)C(C)(C)c1cc(C(F)(F)F)cc(C(F)(F)F)c1", "AC50": "15.7 µM (active)"}, {"smiles": "Cc1cc2c(cc1C(F)(F)F)N(C(=O)Nc1ccc(Oc3cccnc3C)nc1)CC2", "AC50": "27.6 µM (active)"}, {"smiles": "CCCCCCCCOC(=O)c1cc(O)c(O)c(O)c1", "AC50": "18.5 µM (active)"}, {"smiles": "O=c1c(-c2ccc(O)cc2)coc2cc(O)cc(O)c12", "AC50": "14.3 µM (active)"}, {"smiles": "O=C1CCC(C2CCCCC2)CC1", "AC50": "34.4 µM (active)"}, {"smiles": "Oc1ccccc1", "outcome": "inactive"}, {"smiles": "CC1(C)NC(=O)N(c2ccc([N+](=O)[O-])c(C(F)(F)F)c2)C1=O", "outcome": "inactive"}, {"smiles": "CN(C)c1ccc(C(=C2C=CC(=[N+](C)C)C=C2)c2ccc(N(C)C)cc2)cc1", "AC50": "2 µM (active)"}, {"smiles": "CC[C@@H]1C[C@H](N(Cc2cc(C(F)(F)F)cc(C(F)(F)F)c2)C(C)=O)c2cc(C(F)(F)F)ccc2N1C(=O)OC(C)C", "outcome": "inactive"}, {"smiles": "CN(C[C@@H](CC[N+]12CCC(C3CCCCC3)(CC1)CC2)c1ccc(Cl)c(Cl)c1)C(=O)c1cc(C(F)(F)F)cc(C(F)(F)F)c1", "AC50": "5.86 µM (active)"}, {"smiles": "CC/C(=C(/CC)c1ccc(O)cc1)c1ccc(O)cc1", "AC50": "25.7 µM (active)"}, {"smiles": "Cc1cn([C@H]2C[C@H](N=[N+]=[N-])[C@@H](CO)O2)c(=O)[nH]c1=O", "outcome": "inactive"}, {"smiles": "CCCCCCCCCCCCO", "AC50": "30.6 µM (active)"}, {"smiles": "O=C=NCCCCCCN=C=O", "outcome": "inactive"}, {"smiles": "CN1C(=O)CC[C@H]1c1cccnc1", "outcome": "inactive"}, {"smiles": "O=C1O[C@H]([C@@H](O)CO)C(O)=C1O", "outcome": "inactive"}, {"smiles": "CCN(Cc1cccc(S(=O)(=O)O)c1)c1ccc(C(=C2C=CC(=[N+](CC)Cc3cccc(S(=O)(=O)O)c3)C=C2)c2ccccc2S(=O)(=O)[O-])cc1", "outcome": "inactive"}, {"smiles": "CN1C(=O)N(c2ccccc2Br)Cc2cnc(Nc3ccc4c(c3)OCC(CO)O4)nc21", "note": "(stereo unspecified)", "AC50": "19 µM (active)"}, {"smiles": "CCN(Cc1cccnc1)C(=O)c1cccc(Cl)c1[C@]1(C)C(=O)N(Cc2ccc(OC)cc2OC)c2ccc(Cl)cc21", "outcome": "inactive"}, {"smiles": "CCCC(=O)OCCC(C)C", "outcome": "inactive"}]}, {"read-out": "TIMP metallopeptidase inhibitor 1 (TIMP1), TIMP1 (gene 7076)", "assay": "BSK_hDFCGF_TIMP1: BioMAP Diversity Plus: hDFCGF Assay for TIMP metallopeptidase inhibitor 1 (TIMP1) Biomarker Activity (AID 2283062)", "settings": "primary human foreskin fibroblasts; actives raise or lower the signal", "in_short": "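TIMP-1 measured by ELISA 24 h after chemical dosing of primary human skin fibroblasts, with gain or loss fitted relative to DMSO. Parallel SRB staining (560 nm) monitored overt cytotoxicity.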", "values": [{"smiles": "CCO[Si](CCCNC(N)=O)(OCC)OCC", "outcome": "inactive"}, {"smiles": "CCCCCCCCOc1ccc(C(=O)c2ccccc2)c(O)c1", "outcome": "inactive"}, {"smiles": "COc1cc(C(=O)NC2CCN(C)CC2)ccc1Nc1ncc2c(n1)N(C1CCCC1)CC(F)(F)C(=O)N2C", "outcome": "inactive"}, {"smiles": "c1ccc2ccccc2c1", "outcome": "inactive"}, {"smiles": "O=CCCCC=O", "AC50": "13.9 µM (active)"}, {"smiles": "Cc1ncc(CO)c(CO)c1O", "outcome": "inactive"}, {"smiles": "CCCCCCCC[Si](OCC)(OCC)OCC", "outcome": "inactive"}, {"smiles": "CC(O)CC(C)(C)O", "note": "(stereo unspecified)", "outcome": "inactive"}, {"smiles": "Clc1ccccc1C(c1ccccc1)(c1ccccc1)n1ccnc1", "AC50": "9.85 µM (active)"}, {"smiles": "COc1cccc([C@H](O)C2CCN(CCc3ccc(F)cc3)CC2)c1OC", "outcome": "inactive"}, {"smiles": "CCCCCCCCCCCC[N+](C)(C)C", "outcome": "inactive"}, {"smiles": "Clc1cc(Cl)c2c(c1)N=C1CCCCCN1C2", "outcome": "inactive"}, {"smiles": "CO[C@H]1/C=C/O[C@@]2(C)Oc3c(C)c(O)c4c(O)c(c(/C=N/N5CCN(C)CC5)c(O)c4c3C2=O)NC(=O)/C(C)=C\\C=C\\[C@H](C)[C@H](O)[C@@H](C)[C@@H](O)[C@@H](C)[C@H](OC(C)=O)[C@@H]1C", "outcome": "inactive"}, {"smiles": "Oc1ccc2ccccc2c1", "outcome": "inactive"}, {"smiles": "CN(C)C(=O)C1(N2CCCCC2)CCN(CC[C@@]2(c3ccc(Cl)c(Cl)c3)CN(C(=O)c3ccccc3)CCO2)CC1", "AC50": "24.8 µM (active)"}, {"smiles": "CCN(CC)C(=O)c1cc(S(=O)(=O)Cc2ccccc2)c(N2CCC(c3ccccc3)CC2)cc1N(CC)CCN(C)C", "outcome": "inactive"}, {"smiles": "OC12N=C(c3ccccc3)SC1Cc1cc(Cl)ccc12", "note": "(stereo unspecified)", "outcome": "inactive"}, {"smiles": "Cc1c2ccccc2c(C)c2c1ccc1ccccc12", "outcome": "inactive"}, {"smiles": "Cc1cc(F)ccc1-c1cc(N2CC[C@@H](O)[C@H]2CO)ncc1N(C)C(=O)C(C)(C)c1cc(C(F)(F)F)cc(C(F)(F)F)c1", "AC50": "12.4 µM (active)"}, {"smiles": "Cc1cc2c(cc1C(F)(F)F)N(C(=O)Nc1ccc(Oc3cccnc3C)nc1)CC2", "outcome": "inactive"}, {"smiles": "CCCCCCCCOC(=O)c1cc(O)c(O)c(O)c1", "AC50": "37.8 µM (active)"}, {"smiles": "O=c1c(-c2ccc(O)cc2)coc2cc(O)cc(O)c12", "outcome": "inactive"}, {"smiles": "O=C1CCC(C2CCCCC2)CC1", "AC50": "32.7 µM (active)"}, {"smiles": "Oc1ccccc1", "outcome": "inactive"}, {"smiles": "CC1(C)NC(=O)N(c2ccc([N+](=O)[O-])c(C(F)(F)F)c2)C1=O", "outcome": "inactive"}, {"smiles": "CN(C)c1ccc(C(=C2C=CC(=[N+](C)C)C=C2)c2ccc(N(C)C)cc2)cc1", "AC50": "1.95 µM (active)"}, {"smiles": "CC[C@@H]1C[C@H](N(Cc2cc(C(F)(F)F)cc(C(F)(F)F)c2)C(C)=O)c2cc(C(F)(F)F)ccc2N1C(=O)OC(C)C", "outcome": "inactive"}, {"smiles": "CN(C[C@@H](CC[N+]12CCC(C3CCCCC3)(CC1)CC2)c1ccc(Cl)c(Cl)c1)C(=O)c1cc(C(F)(F)F)cc(C(F)(F)F)c1", "AC50": "7.05 µM (active)"}, {"smiles": "CC/C(=C(/CC)c1ccc(O)cc1)c1ccc(O)cc1", "AC50": "33.4 µM (active)"}, {"smiles": "Cc1cn([C@H]2C[C@H](N=[N+]=[N-])[C@@H](CO)O2)c(=O)[nH]c1=O", "outcome": "inactive"}, {"smiles": "CCCCCCCCCCCCO", "AC50": "36.4 µM (active)"}, {"smiles": "O=C=NCCCCCCN=C=O", "outcome": "inactive"}, {"smiles": "CN1C(=O)CC[C@H]1c1cccnc1", "outcome": "inactive"}, {"smiles": "O=C1O[C@H]([C@@H](O)CO)C(O)=C1O", "outcome": "inactive"}, {"smiles": "CCN(Cc1cccc(S(=O)(=O)O)c1)c1ccc(C(=C2C=CC(=[N+](CC)Cc3cccc(S(=O)(=O)O)c3)C=C2)c2ccccc2S(=O)(=O)[O-])cc1", "outcome": "inactive"}, {"smiles": "CN1C(=O)N(c2ccccc2Br)Cc2cnc(Nc3ccc4c(c3)OCC(CO)O4)nc21", "note": "(stereo unspecified)", "AC50": "6.79 µM (active)"}, {"smiles": "CCN(Cc1cccnc1)C(=O)c1cccc(Cl)c1[C@]1(C)C(=O)N(Cc2ccc(OC)cc2OC)c2ccc(Cl)cc21", "outcome": "inactive"}, {"smiles": "CCCC(=O)OCCC(C)C", "outcome": "inactive"}]}]}
